Compound activity as filed in PubChem.
An excerpt weighted towards active compounds, which were near 9.2% of everything screened.
ELG1 genotoxic: qHTS screen for small molecules that induce genotoxicity in human embryonic kidney (HEK293T) cells expressing luciferase-tagged ELG1; actives 1.3% (n = 330,000); AID 504466, 2011; HEK293T ELG1-luciferase reporter, luminescence, 16 h; Potency, µM (top dose mostly 46 µM), hits mostly activators; also: nearly all actives have a fitted effect of over 60% in size
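ELG1-luciferase HEK293T cells, 2,000/well; compound pinned in; 16 hr, 37 °C, 5% CO2; ONE-Glo, 30 min RT; luminescence on CCD imager.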
Rab9 prom act: qHTS Assay for Rab9 Promoter Activators; Huh7 Rab9 promoter-luciferase reporter, luminescence, 24 h; Potency, µM (highest dose often 9.22 µM), hits mostly activators; actives 2.8% (n = 320,000); also: nearly all actives have a fitted effect of over 60% in size
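Huh7 cells stably carrying Rab9 promoter–luciferase reporter, plated 1500 cells/well, compound added after 2 h and incubated 24 h at 37 °C; luciferase luminescence then read after 10 min with detection reagent.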
SMN2 splice up: qHTS Assay for Enhancers of SMN2 Splice Variant Expression; HEK293 SMN2-luciferase splicing reporter, luminescence, 30-36 h; Potency, µM (series often up to 46.1 µM), usual class: activators; actives 2.8% (n = 210,000); AID 1458, 2008; also: nearly all actives have a fitted effect of over 55% in size
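HEK293 cells carry an SMN2 minigene-luciferase reporter in which exon 7 inclusion puts luciferase in frame. Cells were seeded at 2000 cells/well, attached for 10-12 hours, then exposed to compounds for 30-36 hours at 37C before ONE-Glo luminescence.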
FLuc counter: qHTS profiling assay for firefly luciferase inhibitor/activator using purifed enzyme and Km concentrations of substrates (counterscreen for miR-21 project). Luciferin 4-monooxygenase (Photinus pyralis), P08659. purified FLuc, Km substrates, luminescence inhibition. Potency, µM (series often up to 57.5 µM), hits mostly inhibitors. actives 6.9% (n = 360,000); also: nearly all actives have a fitted effect of over 55% in size
Target sequence (P08659 whole entry, looked up): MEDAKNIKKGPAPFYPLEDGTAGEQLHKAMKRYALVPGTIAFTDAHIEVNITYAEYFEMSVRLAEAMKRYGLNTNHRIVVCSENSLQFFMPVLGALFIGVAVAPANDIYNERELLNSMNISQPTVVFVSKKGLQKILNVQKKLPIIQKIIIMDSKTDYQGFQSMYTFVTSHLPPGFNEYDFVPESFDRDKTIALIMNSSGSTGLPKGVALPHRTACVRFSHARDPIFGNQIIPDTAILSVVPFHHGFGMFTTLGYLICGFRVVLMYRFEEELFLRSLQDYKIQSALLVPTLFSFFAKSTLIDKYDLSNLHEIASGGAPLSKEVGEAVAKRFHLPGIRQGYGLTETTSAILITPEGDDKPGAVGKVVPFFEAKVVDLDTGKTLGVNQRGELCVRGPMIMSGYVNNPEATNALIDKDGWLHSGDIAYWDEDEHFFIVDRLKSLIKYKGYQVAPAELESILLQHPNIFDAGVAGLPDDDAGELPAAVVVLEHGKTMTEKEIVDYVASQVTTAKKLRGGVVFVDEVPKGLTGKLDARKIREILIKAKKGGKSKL
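Purified P. pyralis luciferase (10nM final) with 10uM D-luciferin and 10uM ATP (Km levels) in 50mM Tris acetate pH 7.5, 10mM Mg acetate, 0.01% Tween-20, 0.05% BSA; qHTS 6-point titration, ~60 µM downward; luminescence read.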
ELG1 DNA repair: qHTS screen for small molecules that inhibit ELG1-dependent DNA repair in human embryonic kidney (HEK293T) cells expressing luciferase-tagged ELG1 | HEK293T ELG1-luciferase reporter, luminescence, 16 h; DNA damage induced by 5-fluorouridine | Potency, µM (titrated, usually from 46.1 µM), actives largely listed as inhibitors | actives 2.3% (n = 330,000) | AID 504467, 2011; also: nearly all actives have a fitted effect of over 55% in size
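Overnight (16 hr) co-exposure of 2,000 cells/well to 5-fluorouridine and compound at 37 °C preceded detection. Luciferase was quantified via ONE-Glo luminescence; loss of signal denotes inhibition.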
NPC1 prom act: qHTS Assay for NPC1 Promoter Activators; Huh7 NPC1 promoter luciferase reporter, 24 h; actives 2.4% (n = 320,000); Potency, µM (series often up to 9.22 µM), hits mostly activators; AID 485313, 2010; also: nearly all actives have a fitted effect of over 60% in size
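Luminescence from an NPC1 promoter-driven luciferase reporter in stably transfected Huh7 cells was measured after 24 h compound treatment at 37 °C, followed by 10 min ambient incubation with luciferase detection reagent.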
ELG1 FLuc counter: qHTS screen for small molecules that inhibit ELG1-dependent DNA repair: Hit Confirmation in Cell-Based Luciferin Assay. shares compounds with ELG1 DNA repair. cell-free firefly luciferase luminescence counter-screen, ViewLux. Potency, µM (top dose mostly 46.1 µM), usual class: inhibitors. actives 3% (n = 350)
ELG1-Luc inh: HTS assay for small molecules that inhibit ELG1-dependent DNA repair in human embryonic kidney (HEK293T) cells expressing luciferase-tagged ELG1: Hit Confirmation | shares compounds with ELG1 DNA repair | HEK293T ELG1-luciferase levels, luminescence; cells co-treated with 5-fluorouridine | Potency, µM (series often up to 46.1 µM), most hits filed as inhibitors | actives 68% (n = 670); also: nearly all actives have a fitted effect of over 55% in size
ELG1-Luc MMS: MMS-stimulated human ELG1 repair inhibition, confirmed | shares compounds with ELG1 DNA repair | HEK293T luciferase-tagged ELG1 level, MMS stimulated | Potency, µM (series often up to 46.1 µM), hits mostly inhibitors | actives 53% (n = 670); also: nearly all actives have a fitted effect of over 60% in size
ELG1 5FU viab: qHTS screen for small molecules that inhibit ELG1-dependent DNA repair: Hit Confirmation with 5FU Viability; shares compounds with ELG1 DNA repair; cell viability with 5-FU, ELG1-dependent repair; Potency, µM (series often up to 46.1 µM), actives largely listed as cytotoxic; 670 tested, under 10 active;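 also: ELG1-luc HEK293T cells cotreated with 5-fluorouridine at 10 µM final; viability measured 16 h after compound addition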
ELG1 MMS cell: qHTS screen for small molecules that inhibit ELG1-dependent DNA repair: Hit Confirmation with MMS Viability; actives 33% (n = 670); Potency, µM (series often up to 46.1 µM), hits mostly cytotoxic; shares compounds with ELG1 DNA repair; Cell viability with MMS, ELG1-dependent DNA repair;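 also: ELG1-luc HEK293T cells co-treated with 10 µM MMS; viability read 16 h after compound addition; nearly all actives have a fitted effect of over 60% in size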
Cell viab unstim: qHTS screen for small molecules that inhibit ELG1-dependent DNA repair: Hit Confirmation with Unstimulated Viability Assay. shares compounds with ELG1 DNA repair. cell viability counter-screen, unstimulated, luminescence. Potency, µM (titrated, usually from 45.9 µM), hits mostly cytotoxic. actives 8% (n = 900). AID 624252, 2012;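 also: compound exposure lasted 16 hours before reading; nearly all actives have a fitted effect of over 55% in size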
FLuc enzyme: qHTS screen for small molecules that inhibit ELG1-dependent DNA repair: Hit Confirmation in Biochemical Luciferin Assay; purified firefly luciferase, luminescence counter-screen; actives 10% (n = 350); Potency, µM (doses to about 57.5 µM), hits mostly inhibitors; shares compounds with ELG1 DNA repair
Numbers stand for hits; 0 = inactive; ? = inconclusive; - = no result shown; [ ] = remark or other dose. Calls follow the shape of the dose curve; as a rule, active = well fitted curve in the direction sought with a large enough effect; inconclusive = small, poorly fitted or top-dose-only effect, or another doubt; inactive = no such curve, though single readings can be large; an effect the other way counts as inactive or inconclusive.

SMILES	ELG1 genotoxic	Rab9 prom act	SMN2 splice up	FLuc counter	ELG1 DNA repair	NPC1 prom act	ELG1 FLuc counter	ELG1-Luc inh	ELG1-Luc MMS	ELG1 5FU viab	ELG1 MMS cell	Cell viab unstim	FLuc enzyme
O=C(/C=C/c1ccccc1)Oc1ccccc1C(=S)N1CCOCC1	0	0	-	0	0	0	-	-	-	-	-	-	-
CC(=O)N1CCc2c(sc3c2c(=O)n(-c2ccccc2)c(=O)n3Cc2cccc(C(F)(F)F)c2)C1	-	-	0	0	-	-	-	-	-	-	-	-	-
CCC[N+]1(CC#CCC(c2ccccc2)c2ccccc2)CCCCC1	0	0	-	0	2.3µM	0	-	?	2.2µM	0	2.8µM	?	-
COc1cc(OC)c2c(-c3cccc(-c4ccc(N(C)C)cc4)c3)cc(=O)oc2c1	2.6µM	-	-	-	?	-	-	-	-	-	-	0	-
Cc1ccc(Cl)cc1N1CCN(S(=O)(=O)c2ccc3c(c2)CC(C)N3C(=O)C2CCC2)CC1 (centres undefined)	-	-	-	0	-	-	-	-	-	-	-	-	-
CC[C@H](C)C(=O)O[C@@H]1C[C@H](C)C=C2C=C[C@H](C)[C@@H](CC[C@H]3C[C@@H](O)CC(=O)O3)[C@H]21	-	-	0	-	-	-	-	-	-	-	-	-	-
Cc1ccc(Nc2nc(-c3ccncc3)nc3ccccc23)cc1	0	0	-	0	2.6µM	0	0	4µM	0	0	0	0	0
CC(=O)c1c(C)[nH]c(C(=O)OCC(=O)Nc2cc(C)on2)c1C	0	0	0	0	0	0	-	-	-	-	-	-	-
O=C(CSc1nc2ccccc2c(=O)n1-c1ccccc1)N/N=C/C=C/c1ccccc1[N+](=O)[O-]	0	0	0	0	2.91µM	0	0	9.97µM	0	?	?	0	0
COc1ccc(N2CCN(c3oc(/C=C/c4ccccc4OC)nc3C#N)CC2)cc1	-	-	0	0	-	-	-	-	-	-	-	-	-
COc1cnc(-c2ccccn2)nc1Sc1ccc(Cl)cc1	0	0	0	0	0.37µM	0	0	28µM	?	0	0	0	0
CC(C)c1ccc(S(=O)(=O)c2nnn3c2nc(N2CCN(C)CC2)c2sccc23)cc1	-	-	-	0	-	-	-	-	-	-	-	-	-
O=C(c1cc(COc2ccc3ncccc3c2)on1)N1CCCC1	0	0	-	?	?	0	0	0	13µM	0	16µM	?	?
Cc1nc(S/C(=C/c2ccc(-c3ccc(C(=O)O)cc3)o2)C(=O)O)n[nH]1	0	0	-	?	0	0	-	-	-	-	-	-	-
COc1ccc(S(=O)(=O)NCc2ccncc2)cc1NC(=O)c1ccc(Cl)cc1	0	0	-	0	?	0	0	17.7µM	?	0	?	?	0
Cc1ccc(/C=C/C(=O)Nc2ccc([N+](=O)[O-])cc2)o1	0	?	-	0	1.8µM	0	-	14µM	22µM	?	25µM	?	-
Cn1nc(CC(=O)Nc2ccc3c(c2)CCC3)c2ccccc2c1=O	0	0	0	0	0.517µM	0	0	?	0.706µM	0	0.889µM	?	0
C[C@H](CO)N1C[C@H](C)[C@@H](CN(C)S(C)(=O)=O)Oc2ccc(N(C)C)cc2C1=O	0	-	-	-	?	-	-	-	-	-	-	-	-
CN(Cc1nc(Cc2ccccc2F)no1)[C@@H]1CS(=O)(=O)C[C@H]1O	0	0	-	0	0	0	-	-	-	-	-	-	-
COCC1CCN(C(=O)c2cc(COc3cncc(Cl)c3)on2)C1 (centres undefined)	0	0	-	0	?	0	-	-	-	-	-	-	-
N#C/C(=C(/O)c1ccc([N+](=O)[O-])s1)c1nc2ccccc2[nH]1	0	0	-	0	2.1µM	0	-	?	0.79µM	0	0.89µM	?	-
COc1cc(/C=C(\C#N)C(=O)Nc2cccc(C(=O)O)c2)ccc1OCc1ccc(F)cc1	21µM	0	-	0	?	0	-	-	-	-	-	0	-
CCOc1ccc(NC(=O)c2sc3nc4c(cc3c2N)CCCCCC4)cc1	-	-	0	0	-	-	-	-	-	-	-	-	-
CCOC(=O)C1CCN(c2ncnc3c2[nH]c2cccc(OC)c23)CC1	0	0	0	0	?	0	-	-	-	-	-	-	-
OCC1OC(n2cnc3c(=S)nc[nH]c32)C(O)C1O (centres undefined)	-	-	0	-	-	-	0	?	?	?	?	6.3µM	0
C=CCn1c(Oc2ccccc2F)nc2c1c(=O)n(C)c(=O)n2C	0	0	-	0	4.11µM	0	-	17.7µM	19.9µM	?	0	0	-
